Screening data deposited in PubChem BioAssay by National Center for Advancing Translational Sciences (NCATS).
The list is not random: actives were taken first. Their share in the collection is about 2.6%.
p53 reactivation – re-activators of mutant p53. H1299 p53-A138V BP100-luciferase reporter, luminescence, 24 h. Potency, µM (doses to about 92.2 µM), inactives show at the top dose activity change, positive = activation, actives largely listed as activators. actives 0.063% (n = 320,000). AID 504706; active = well fitted activation curve with a large enough effect; inconclusive = small, poorly fitted or top-dose-only effect; inactive = no such curve, though single readings can be large or run the other way; also: potency is read from the fitted curve at half-maximal effect; % of control where 0% means no effect; nearly all actives have a fitted effect of over 45% in size
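H1299 (p53-null), stable ts p53-A138V + BP100-Luc; 1000 cells/well, Opti-MEM/10% FBS; cpd 4 pt, 1:5; 24 h, 37 deg C, 5% CO2; detection reagent 10 min RT; luminescence.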
TRPV1 ag – activates the human vanilloid receptor TRPV1. TRPV1-expressing cells, Fluo-8 calcium influx, agonist mode. activation, % at 8.33 µM. actives 0.19% (n = 320,000). AID 540275; in the data active = activation above about 80%; inconclusive = between about 30% and that limit; also: 0% is about no effect
Target sequence (Q8NER1 whole entry, looked up): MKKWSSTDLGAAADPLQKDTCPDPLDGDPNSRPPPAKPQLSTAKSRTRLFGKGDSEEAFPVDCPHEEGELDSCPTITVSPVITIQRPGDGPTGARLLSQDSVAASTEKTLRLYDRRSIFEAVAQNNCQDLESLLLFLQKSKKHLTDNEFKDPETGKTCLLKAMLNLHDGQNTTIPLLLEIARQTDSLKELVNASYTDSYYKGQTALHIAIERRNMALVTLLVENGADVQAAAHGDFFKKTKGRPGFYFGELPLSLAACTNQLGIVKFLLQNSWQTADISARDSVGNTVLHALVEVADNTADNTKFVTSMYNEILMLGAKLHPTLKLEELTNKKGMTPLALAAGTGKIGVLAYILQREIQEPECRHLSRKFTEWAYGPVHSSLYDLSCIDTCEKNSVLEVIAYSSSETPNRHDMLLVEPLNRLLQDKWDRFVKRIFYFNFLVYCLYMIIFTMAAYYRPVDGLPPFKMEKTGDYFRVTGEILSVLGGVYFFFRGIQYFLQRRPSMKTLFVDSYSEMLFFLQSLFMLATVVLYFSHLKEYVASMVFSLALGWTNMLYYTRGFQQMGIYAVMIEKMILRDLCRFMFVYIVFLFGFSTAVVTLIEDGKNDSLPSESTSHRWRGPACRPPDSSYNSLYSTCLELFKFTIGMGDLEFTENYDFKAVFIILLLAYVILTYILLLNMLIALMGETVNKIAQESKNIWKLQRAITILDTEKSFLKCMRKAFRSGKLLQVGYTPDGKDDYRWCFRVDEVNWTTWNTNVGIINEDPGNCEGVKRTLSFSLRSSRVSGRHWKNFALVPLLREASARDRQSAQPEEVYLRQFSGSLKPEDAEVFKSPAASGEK
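TRPV1-expressing cells were cultured overnight at 35.5C and loaded with Fluo-8 calcium dye for 40 to 90 min at room temperature. After a 10 s baseline, compound was added and calcium influx was read kinetically for 3 min (ex 480/em 520 nm).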
ClpP mod – qHTS Assay for Activators of ClpP | Potency, µM (top dose mostly 57.5 µM), for the others: top-dose activity change, negative = active | actives 1.9% (n = 340,000) | ATP-dependent Clp protease proteolytic subunit (Bacillus subtilis (strain 168)), P80244 | purified B. subtilis ClpP, FRET peptide cleavage, 20 min; active = well fitted falling curve with a large enough effect; inconclusive = small, poorly fitted or top-dose-only effect; inactive = no such curve, though single readings can be large or run the other way; also: potency is read from the fitted curve at half-maximal effect; the source files actives as falling curves though it sought activators and does not explain the sign; nearly all actives have a fitted effect of over 65% in size
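ClpP 10 microg/mL final, pH 8 Tris/KCl buffer with BSA, glycerol, Tween-20; compound pinned in; FRET-FV substrate; RT 20 min; Ex320/Em430; ΔFRET vs ADEP 5.8 microM, DMSO, no enzyme.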
TRPV1 potentiator – human TRPV1 potentiation | Q8NER1 | TRPV1-expressing cells, Fluo-8 calcium influx, capsaicin EC20 potentiation | potentiation, % at 8.33 µM | actives 0.02% (n = 320,000) | AID 540277; in the data active = potentiation above about 80%; inconclusive = between about 30% and that limit; also: 0% is about no effect
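TRPV1-expressing cells were cultured overnight at 35.5C and loaded with Fluo-8 calcium dye for 40 to 90 min at room temperature. After a 10 s baseline, compound was added and calcium influx was read kinetically for 3 min (ex 480/em 520 nm).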
KCNH2 WT inh – KCNH2 (human, wildtype) channel inhibition; Q12809; U2OS, BacMam KCNH2, thallium flux FluxOr; active compounds read low; actives 0.37% (n = 340,000); activity change, % at 1.84 µM; AID 720551;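 active = maximum activity change below -70%; inconclusive = maximum activity change between -70% and -50%; inactive = maximum activity change above -50%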; also: % is scaled to controls: 0 for no effect and ±100 for the full control effect
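U2OS cells transduced with wild-type KCNH2 virus are loaded with FluxOr dye for 45 min, and thallium flux is measured in kinetic reads before and after stimulation buffer. Rate constants are normalized to DMSO controls.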
KCNH2 3.1 block – blocks the human KCNH2 3.1 channel isoform; U2OS KCNH2 3.1, thallium flux FluxOr; active compounds read low; activity change, % (tested at about 1.8 µM); actives 0.95% (n = 340,000); AID 720553;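 active = maximum activity change below -70%; inconclusive = maximum activity change from -70% to -50%; inactive = maximum activity change above -50%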;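 also: thallium influx rate constant from kinetic fluorescence after stimulation buffer; % is scaled to controls: 0 for no effect and ±100 for the full control effect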
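Normalized rate constant (relative to positive and negative DMSO controls) derived from a 2 min kinetic fluorescence read after stimulation; U2OS cells expressing the 3.1 isoform via virus at 1.77 x 10^8 /mL.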
* marks the source's active call; other numbers are inactive results; ? = inconclusive; . = no result shown; ! = not active in a repeat.

SMILES | p53 reactivation | TRPV1 ag | ClpP mod | TRPV1 potentiator | KCNH2 WT inh | KCNH2 3.1 block
COc1ccc(NC(=O)C2=C(C)Nc3ncnn3C2c2ccc[nH]2)cc1 (stereo not drawn) | . | . | -2.4% | . | . | .
O=c1cc(CSc2nnnn2-c2ccccc2)nc2sccn12 | -0.8% | -0.8 | . | 10.9 | -5.7 | -72.2*
N#Cc1nc(-c2ccco2)oc1N1CCc2ccccc2C1 | 5.5% | 11.0 | 14.1µM* | 18.8 | -3.9 | 7.6
Cc1csc(=O)n1CC(=O)OCc1nnc(-c2ccccc2)o1 | 5.3% | 0.6 | -6.2% | -3.9 | -1.8 | 21.6
COc1ccc(NS(=O)(=O)c2ccc(C)c(C(=O)O)c2)cc1 | 2.8% | 8.2 | -2.7% | -5.0 | 27.1 | -1.3
O=S(=O)(c1ccc2ccccc2c1)N(CC(O)COCc1ccco1)c1ccccc1 (stereo not drawn) | . | 6.6 | 0.7% | 0.8 | -30.5 | -11.1
Cc1ccccc1C(=O)NNc1ncnc2c1cnn2-c1cccc(Cl)c1 | . | . | 0.8% | . | . | .
Cc1cc(NC(=O)N2CCC(CN3CCCCCC3)CC2)ccc1Br | . | . | 0.0% | . | . | .
Fc1ccccc1C1c2[nH]c3ccccc3c2CCN1Cc1cccn1-c1ncccn1 (stereo not drawn) | 2.9% | -1.1 | . | -2.7 | -44.3 | -70.7*
O=C(NCCO)c1ccc2[nH]c3ccccc3c2c1 | -2.0% | -1.9 | 25.1µM* | -11.1 | 3.9 | 12.6
COCCCNS(=O)(=O)c1ccc2c3c(cccc13)C(=O)S2 | -6.0% | -2.8 | -5.8% | 11.1 | -131.6* | -137.7*
COc1cccc(C(O)c2nc(/C=C/c3ccc(C(F)(F)F)cc3)cs2)c1 (stereo not drawn) | . | . | 28.2µM* | . | . | .
CCc1ccc(CNc2ncnc3onc(-c4ccc(Cl)cc4)c23)cc1 | . | . | -14.5% | . | . | .
CCOC(=O)c1ccccc1NC(=O)CSc1ccc(-c2sc(C)nc2C)nn1 | . | . | -4.5% | . | . | .
O=c1c2[nH]c3ccc(Br)cc3c2ncn1Cc1ccncc1 | -0.3% | -0.3 | . | -2.1 | 9.4 | -5.8
COc1ccc(-c2nc(CC(=O)O)cs2)cc1OC | 1.1% | -2.5 | . | 2.0 | . | .
O/N=C(/CI)c1ccc2ccccc2c1 | . | . | -7.3% | . | . | .
COc1cccc(NC(=O)CN(C)C(=O)C(Sc2ccccc2)c2ccccc2)c1 (stereo not drawn) | -0.4% | -6.5 | 28.2µM* | 11.2 | -4.6 | 7.1
Cc1cc(F)ccc1C(O)c1ncc(-c2cccc3ccccc23)[nH]1 (stereo not drawn) | . | . | 4.5% | . | . | .
CCC(=O)N(CCc1ccccc1)Cc1cc2cc(OC)ccc2[nH]c1=O | -2.1% | 11.2 | 3.6% | -11.7 | 6.1 | 7.9
Cc1ccc(NC(=O)c2sc3nc[nH]c(=O)c3c2C)cc1C | . | . | -1.0% | . | . | .
Cc1ccc(Cl)cc1NC(=O)C(NS(=O)(=O)c1cccs1)c1ccccc1 (stereo not drawn) | 1.8% | 4.4 | -2.4% | -3.0 | -118.7* | -13.5
COc1cc(O)c(C(=O)CC(=O)c2ccncc2)c(OC)c1 | . | . | . | . | -0.8 | -7.7
CC1CC(C)(C)CC2(C1)NC(=S)N(c1ccccc1)N2 (stereo not drawn) | 5.0% | 8.2 | 15.8µM* | -3.2 | 0.1 | 0.9
CCCCCc1ccc(S(=O)(=O)Nc2cc(C)ccn2)cc1 | -0.8% | 8.5 | 0.1% | 10.7 | -2.9 | 6.0
SMILES | p53 reactivation | TRPV1 ag | ClpP mod | TRPV1 potentiator | KCNH2 WT inh | KCNH2 3.1 block
Cc1ccccc1Cc1c(C)nc2nc(SCC(=O)N(C)c3ccccc3)nn2c1C | . | . | -8.6% | . | . | .
O=C1CCCN1CCCNc1ncnc2c1[nH]c1ccc(Cl)cc12 | -16.2% | 1.9 | 25.1µM* | 0.8 | -5.7 | -1.9
COc1cc(C2Nc3ccccc3C(=O)N2c2ccccc2OC)ccc1O (stereo not drawn) | 1.0% | 1.0 | 31.6µM* | -5.9 | -9.9 | 1.6
Cc1ccnc(NS(=O)(=O)c2ccc(Oc3ccccc3)cc2)c1 | -2.7% | 13.3 | 28.2µM* | -8.3 | -1.1 | -20.9
CCOc1ccc(-c2nc(C#N)c(N3CCN(CC)CC3)o2)cc1 | -11.6% | 20.0 | 10µM* | -13.2 | -1.7 | 3.0
COC(=O)c1ccccc1OC(=O)c1cc2ccccc2oc1=O | 17.0% | 2.2 | . | -6.5 | -9.9 | -0.3
O=S(=O)(c1ccccc1)n1ccc(-c2cnc(-c3ccccc3)s2)n1 | 17.6% | . | 14.1µM* | . | -5.8 | -16.0
CCOC(=O)NC(=O)CSc1nc2ccc(C)cc2[nH]1 | 1.7% | -0.5 | . | -9.3 | 1.9 | -115.6*
CN(C)c1ccc(/C=C/c2ccnc3ccccc23)cc1C=O | . | . | -0.4% | . | . | .
O=C(O)c1cc2c(s1)-c1ccccc1CC2 | -10.3% | -5.8 | 236.1% | 18.5 | 3.0 | 13.3
Fc1ccc(Nc2c(-c3ccco3)nc3ccccn23)cc1 | . | 14.1 | 28.2µM*! | -3.4 | 2.9 | -13.3
Oc1ccc(CN2CCN(c3ccccc3)CC2)c2cccnc12 | -4.2% | -4.3 | 1.2% | 6.1 | -6.7 | -3.8
Cc1ccccc1-n1nc(CO)c(C(=O)NCc2cccnc2)n1 | . | . | -5.2% | . | . | .
CCN1CCN(S(=O)(=O)c2ccc(OC)c(Br)c2)CC1 | ? | 9.8 | 1.6% | 1.9 | -88.5* | -0.3
NS(=O)(=O)c1ccc(CCNC(=O)c2cc(-c3ccc(Br)cc3)nc3ccccc23)cc1 | -5.8% | 0.7 | 12.5% | -19.5 | 4.0 | -33.3
Cc1cc(C(O)c2ncc(-c3ccc(Oc4ccccc4)cc3)[nH]2)ccc1F (stereo not drawn) | . | . | -2.2% | . | . | .
O=c1[nH]c(=O)n(C(c2ccccc2)(c2ccccc2)c2ccccc2)cc1N(CCO)CCO | . | . | -1.0% | . | 23.2 | -20.3
O=C(Cn1nnc(-c2ccccc2)n1)Nc1cccc(S(=O)(=O)N2CCCC2)c1 | 7.3% | 6.1 | 31.6µM* | 2.5 | -8.8 | -12.4
Cc1ccc(CNC(=O)C(C(C)C)N2Cc3ccccc3C2=O)cc1 (stereo not drawn) | . | . | 2.4% | . | . | .
CSc1ccc(-c2cc(=O)c3ccccc3o2)cc1 | ? | ? | 10µM* | -8.2 | 5.2 | -3.1
